The campaign covered roughly 87,000 compounds. About 360 (0.41%) were called active. The sample as a whole holds a higher share of actives than the screen did. Unmarked numbers belong to inactive results. No stated cut-off is given here; in the data, active means cytotoxicity above about 50%; inactive means the rest.
Assay: HT1080 cell viability loss – fluorescence readout (AID 620);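 further: cells exposed to compound overnight then 4 h with Alamar Blue; 0% = vehicle DMSO and 100% = killing control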
Conditions: at 10 µM, active compounds read high

Structure (SMILES)	cytotoxicity
COc1ccc(OC)c(Nc2cc(C)nc3ccccc23)c1	20.6%
N#Cc1cccc(Cn2nnc(-c3ccccc3)n2)c1	13.7%
CN1CCN(C(=O)c2ccc(C3SCC(=O)N3Cc3ccco3)cc2)CC1 (stereo not drawn)	-8.2%
COCCCNC(=O)c1cccc(C(=O)NCCCOC)c1	0.6%
CCOc1ccc(-c2cc(C(=O)N3CCN(C)CC3)c3ccccc3n2)cc1	3.8%
COc1ccc(NC(=O)CCN2CCCCC2)cc1	9%
CSc1nc2ccccc2n1C(=O)Oc1ccccc1	13.7%
Fc1ccc(C2=Nn3c(nnc3-c3n[nH]c4c3CCC4)SC2)cc1	5.8%
COC(=O)[C@@]1(Cc2ccc(F)cc2)[C@H]2c3cc(C(=O)N4CCCC4)n(CCc4ccc(O)c(O)c4)c3C[C@H]2CN1C(=O)c1ccccc1	-15.9%
COc1cc(C2CC(=O)c3cnc(N)nc3C2)cc(OC)c1OC (stereo not drawn)	0.9%
Cc1csc(NC(=O)CN2C(=O)C3CC=CCC3C2=O)n1 (stereo not drawn)	-13.5%
Cc1ccc2nc(NCc3ccccc3)[nH]c2c1	63.1% (active)
O=C(c1ccc(F)cc1)C(CN1CCOCC1)c1ccccc1 (stereo not drawn)	61% (active)
CCCOc1ccccc1C1CC(=O)Nc2cc3c(cc21)OCCO3 (stereo not drawn)	58.6% (active)
Cc1cc(C(=O)OCC(=O)NCc2ccco2)c(C)n1-c1ccccc1	62.1% (active)
Cc1ccc2c(c1)c1c3n2CCN(C(=O)CN2CCN(C)CC2)C3CCC1 (stereo not drawn)	12.8%
O=c1oc2c(CN3CCOCC3)c(O)c(Cl)cc2c2c1CCC2	7.1%
COc1ccc(-c2cc(N)n(S(=O)(=O)c3c(F)c(F)c(F)c(F)c3F)n2)cc1OC	59.5% (active)
COc1ccc(OC)c(S(=O)(=O)n2nc(-c3ccccc3)cc2N)c1	-6.1%
Cc1cc(C)n(-c2c(F)c(F)c(CO)c(F)c2F)n1	-14.3%
COCCn1nnnc1CN(Cc1ccco1)Cc1cc2cc3c(cc2[nH]c1=O)OCO3	-10.7%
N#CC1=C2SCC(O)(c3ccccc3)N2C(=O)CC1c1ccccc1F (stereo not drawn)	4.1%
CCn1cnc2cc(NCc3nc4ccccc4n3C)ccc21	1.7%
CC(=O)c1cn(CC(=O)Nc2ccccc2C)c2ccccc12	-1.9%

Structure (SMILES)	cytotoxicity
COc1ccc(C(=O)N2CCN(c3cccc(Cl)c3)CC2)cc1	-4.7%
COc1ccc(C(=O)Oc2ccc(/C=N/O)cc2)cc1	2.6%
Cc1ccc(NS(=O)(=O)c2ccccc2Cl)c2c1CC(C)(C)O2	62.3% (active)
Cc1nn(Cc2ccc(F)cc2)c(C)c1NC(=O)c1cnn2c1NC(c1cccs1)CC2C(F)(F)F (stereo not drawn)	11%
CCOC(=O)c1[nH]c(C)c(C(=O)c2ccc(C)cc2)c1C	59.5% (active)
O=C1C(=O)c2ccc(-c3ccccc3)cc2-c2ccccc21	47.5%
COc1ccccc1Oc1ccc(S(=O)(=O)N2CCOCC2)cc1S(=O)(=O)N1CCOCC1	-0.3%
CNC(=O)c1ncnnc1N(C)C(=O)NCc1ccccc1	-2.1%
CCOc1ccccc1C(=O)N1CCOCC1	-16.5%
OC(c1cccnc1)c1cccs1 (stereo not drawn)	-4.7%
c1ccc(CCn2c(C3CC3)nc3ccccc32)cc1	-16.9%
COc1ccc(N2CCN(Cc3nc4c(c(=O)n(C)c(=O)n4C)n3CCc3ccccc3)CC2)cc1	0.1%
COc1ccccc1-c1cc(C(F)(F)F)nc(S(=O)(=O)CCCC(=O)O)n1	-3.7%
Cn1c(=NC(=O)CN2C(=O)C3CC=CCC3C2=O)sc2ccccc21 (stereo not drawn)	-0.3%
CC1(C)CC(=O)C2=C(C1)OC1=C(C(=O)CC(C)(C)C1)C2c1ccc(O)cc1O	63.3% (active)
COc1ccc(N2CCCCn3c2nc2c3c(=O)[nH]c(=O)n2C)cc1	3.8%
O=C(NCc1ccc2c(c1)OCO2)c1nn(-c2ccccc2)c(=O)c2ccccc12	-4.7%
Cn1cc(/C=N/n2cnc3scc(-c4ccc(Cl)cc4)c3c2=O)c2ccccc21	57.8% (active)
COc1cccc(-c2ccc(=O)n(CC(=O)NCCN3CCOCC3)n2)c1	-0.6%
O=C(O)CCC(=O)c1c[nH]c2ccccc12	-4.6%
CC(CCc1ccccc1)NC(=O)CSc1nnnn1C (stereo not drawn)	9.7%
O=C(Nc1nc(-c2cc(Cl)sc2Cl)cs1)c1cccs1	-0.1%
Cc1ccsc1C1NC(=O)c2c(sc3c2CCN(C)C3)N1 (stereo not drawn)	9.6%
Cc1cc(=O)oc2cc(OCC3CC(c4ccccc4Cl)=NO3)ccc12 (stereo not drawn)	63.5% (active)

— PubChem BioAssay AID620 (Sanford-Burnham Center for Chemical Genomics, 2007)
